Results as given in PubChem BioAssay (EPA / NIEHS).
The source holds several records for some structures; these can differ, active in one and inactive in another. The source made the active and inactive calls. How the source made its calls: active means hit-call score of the fitted dose curve at least 0.9, where 1 is the maximum; inactive means score below 0.9.

Columns and labels:
[1] = biological target: Transcription factor E2F1 (Homo sapiens) (UniProt Q01094); experiment: ATG_E2F_CIS: Attagene CIS-FACTORIAL HepG2 Assay for human E2F Transcription Factor 1 (AID 2282935); settings: HepG2 Attagene cis-reporter, E2F reporter RNA transcripts; actives raise or lower the signal
Summary of the method: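 Transient MRTU transfection of HepG2; 24 h compound exposure; RNA → oligo(dT) RT → PCR → FAM label → HpaI cut → CE fluorescence. Gain/loss of signal fit against DMSO.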

[2] = ATG_E_Box_CIS: Attagene CIS-FACTORIAL HepG2 Assay for human Enhancer Box (E-box) (AID 2282936); settings: HepG2 E-box cis-reporter transcription, actives raise or lower the signal
Summary of the method: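 Transiently transfected HepG2, endogenous TF-driven reporters, 24 h dosing. Readout: RT-PCR plus capillary electrophoresis of fluorescent reporter fragments. Gain or loss of signal fitted bidirectionally against DMSO baseline.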

[3] = ATG_EGR_CIS: Attagene CIS-FACTORIAL HepG2 Assay for human Early Growth Response 1 (EGR1) (AID 2282938); settings: HepG2 Attagene CIS-FACTORIAL EGR reporter mRNA; actives raise or lower the signal
Summary of the method: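 Fluorescent capillary-electrophoresis signal of reporter cDNA fragments serves as read-out. HepG2 cells bear transiently transfected cis-promoter reporter units and are exposed 24 h; gain- or loss-of-signal is fitted against DMSO.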

[4] = ATG_M_19_CIS: Attagene CIS-FACTORIAL HepG2 Assay for M19 Transcription Factor (Internal Marker) (AID 2282939); settings: HepG2 Attagene CIS-FACTORIAL M19 internal marker reporter; actives raise or lower the signal
Summary of the method: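 Internal marker readout, fitted in both directions against DMSO, from HepG2 cells carrying transfected cis-element reporter constructs; RT-PCR and capillary electrophoresis of reporter mRNA after 24 h exposure.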

[5] = ATG_ERE_CIS: Attagene CIS-FACTORIAL HepG2 Assay for Estrogen Response Element (ERE) (AID 2282940); settings: HepG2 ERE cis-reporter, Attagene RNA transcript; actives raise or lower the signal
Summary of the method: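 After 24 h compound treatment, RNA from transfected HepG2 cells was reverse-transcribed, reporter cDNA PCR-amplified, FAM-labelled, HpaI-cut and resolved by capillary electrophoresis. ERE-driven cis reporter transcripts reflect endogenous factors; gain or loss scored against DMSO.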

[6] = ATG_Ets_CIS: Attagene CIS-FACTORIAL HepG2 Assay for human Erythroblast Transformation Specific (ETS) (AID 2282941); settings: HepG2 ETS cis-reporter transcription, actives raise or lower the signal
Summary of the method: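 RT-PCR/capillary electrophoresis fluorescence read-out of reporter mRNA; HepG2 transient multi-reporter transfection; 24 h compound exposure; gain or loss of signal fitted bidirectionally relative to DMSO.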

[7] = biological target: Hepatocyte nuclear factor 3-beta (Homo sapiens) (UniProt Q9Y261); experiment: ATG_FoxA2_CIS: Attagene CIS-FACTORIAL HepG2 Assay for human Forkhead box A2 (FOXA2) (AID 2282942); settings: HepG2 cis-reporter transcription factor activity, 24 h; actives raise or lower the signal
Summary of the method: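 Fluorescence signal of reporter cDNA fragments, separated by capillary electrophoresis, reflects endogenous transcription factor activity in transfected HepG2 after 24 h. Both increases and decreases fitted against DMSO.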

[8] = ATG_FoxO_CIS: Attagene CIS-FACTORIAL HepG2 Assay for human Forkhead box O (FoxO) (AID 2282943); settings: HepG2 Attagene cis-reporter, FoxO element, mRNA; actives raise or lower the signal
Summary of the method: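 Read-out: fluorescence of 6-FAM-labelled reporter cDNA fragments resolved by capillary electrophoresis. Transiently transfected HepG2 cells were dosed for 24 h; activity fitted in both directions relative to DMSO controls.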

[9] = ATG_GLI_CIS: Attagene CIS-FACTORIAL HepG2 Assay for human Zinc Finger Protein GLI1 (AID 2282945); settings: HepG2, Attagene cis-factorial reporter mRNA, GLI element; actives raise or lower the signal
Summary of the method: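 Transiently transfected HepG2 cells report endogenous transcription factor activity via cis-element-driven reporter units. After 24 h compound exposure, reporter mRNA was measured by RT-PCR with capillary electrophoresis; bidirectional fitting against DMSO baseline.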

[10] = ATG_GRE_CIS: Attagene CIS-FACTORIAL HepG2 Assay for human Glucocorticoid Response Elements (GRE) (AID 2282947); settings: HepG2 GRE cis-reporter, Attagene multiplex mRNA; actives raise or lower the signal
Summary of the method: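 Read-out: fluorescent reporter-transcript fragments separated by capillary electrophoresis after RT-PCR. Transiently transfected HepG2 cells carrying cis-element-driven reporter units were dosed for 24 h; gain or loss of signal fitted against DMSO control.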

[11] = ATG_ISRE_CIS: Attagene CIS-FACTORIAL HepG2 Assay for human Interferon Regulatory Factor 1 (IRF1) binding to an Interferon-Stimulated Response Element (ISRE) (AID 2282948); settings: HepG2 ISRE cis-reporter (Attagene), mRNA transcription readout; actives raise or lower the signal
Summary of the method: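 Read-out: fluorescent RT-PCR products resolved by capillary electrophoresis, reporting endogenous transcription factor activity via ISRE-driven reporter mRNA in transfected HepG2 cells dosed for 24 h; gain or loss fitted relative to DMSO.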

[12] = ATG_M_32_CIS: Attagene CIS-FACTORIAL HepG2 Assay for M32 Transcription Factor (Internal Marker) (AID 2282949); settings: HepG2 Attagene cis-factorial M32 reporter, mRNA; actives raise or lower the signal;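 further: background control marker of the multiplexed CIS panel rather than a real target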
Summary of the method: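 Transient MRTU transfection of HepG2; 24 h compound treatment; TriZol RNA, oligo(dT) RT, reporter PCR, 6-FAM primer extension, HpaI cut, CE. Gain/loss of signal vs DMSO.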

[13] = ATG_M_06_CIS: Attagene CIS-FACTORIAL HepG2 Assay for M06 Transcription Factor (Internal Marker) (AID 2282950); settings: HepG2 Attagene CIS-FACTORIAL M06 internal marker reporter; actives raise or lower the signal
Summary of the method: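 Serves as a background control readout. Transfected HepG2 exposed to compounds for 24 h, then reporter transcripts quantified by fluorescent RT-PCR and capillary electrophoresis. Both directions fitted against DMSO baseline.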

[14] = biological target: Hypoxia-inducible factor 1-alpha (Homo sapiens) (UniProt Q16665); experiment: ATG_HIF1a_CIS: Attagene CIS-FACTORIAL HepG2 Assay for human Hypoxia Inducible Factor 1 (HIF1A) (AID 2282951); settings: HepG2 Attagene cis-factorial HIF1a reporter transcription; actives raise or lower the signal
Summary of the method: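 Endogenous-TF cis reporter readout, human HepG2 cells, 24 h incubation; mRNA detected via RT-PCR and capillary electrophoresis fluorescence; DMSO-normalised bidirectional fitting.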

[15] = biological target: Heat shock factor protein 1 (Homo sapiens) (UniProt Q00613); experiment: ATG_HSE_CIS: Attagene CIS-FACTORIAL HepG2 Assay for human Heat Shock Transcription Factor 1 (HSE) (AID 2282953); settings: HepG2 HSE cis-reporter, Attagene RNA transcription; actives raise or lower the signal
Summary of the method: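 Endogenous transcription factor activity in transiently transfected HepG2, read as reporter mRNA by RT-PCR with fluorescent capillary electrophoresis after 24 h. Gain or loss of signal fitted versus DMSO baseline.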

[16] = ATG_MRE_CIS: Attagene CIS-FACTORIAL HepG2 Assay for human Metal Responsive Element (MRE) (AID 2282954); settings: HepG2 MRE cis-reporter transcription, Attagene multiplex; actives raise or lower the signal
Summary of the method: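 RT-PCR/capillary electrophoresis readout of reporter mRNA, 24 h post-dosing, in HepG2 cells transfected with multiplexed cis-regulated reporter constructs. Gain or loss of signal fitted bidirectionally against DMSO baseline.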

[17] = ATG_GATA_CIS: Attagene CIS-FACTORIAL HepG2 Assay for human GATA Binding Protein (AID 2282944); settings: HepG2 GATA cis-element reporter, Attagene multiplex mRNA; actives raise or lower the signal
Summary of the method: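 Reporter transcripts from a GATA cis-regulated unit, among multiplexed reporters in transfected HepG2 cells, were measured by RT-PCR with capillary electrophoresis after 24 h dosing. Induction or loss scored relative to DMSO.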

[18] = biological target: Bile acid receptor (Homo sapiens) (UniProt Q96RI1); experiment: ATG_IR1_CIS: Attagene CIS-FACTORIAL HepG2 Assay for human Nuclear Receptor Subfamily 1 Group H Member 4 (NR1H4), IR1 submotif (AID 2282946); settings: IR1 reporter transcription, actives raise or lower the signal
Summary of the method: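 Fluorescence of capillary-separated, HpaI-digested RT-PCR reporter products gave IR1-element mRNA induction in HepG2 cells 24 h after dosing. Endogenous transcription factors drove the cis-regulated reporters; activity was fitted bidirectionally against DMSO.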

[19] = biological target: Hepatocyte nuclear factor 6 (Homo sapiens) (UniProt Q9UBC0); experiment: ATG_HNF6_CIS: Attagene CIS-FACTORIAL HepG2 Assay for human Hepatocyte Nuclear Factor 6 (HNF6) (AID 2282952); settings: HepG2 Attagene cis-factorial HNF6 reporter transcription; actives raise or lower the signal
Summary of the method: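 Readout: fluorescent reporter-transcript fragments resolved by capillary electrophoresis after RT-PCR, reflecting endogenous factor activity in transfected HepG2. Exposure 24 h. Gain or loss of signal fitted bidirectionally against DMSO.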

Measured: AC50

Transcription factor E2F1 (Homo sapiens), sequence (Q01094 whole entry, looked up): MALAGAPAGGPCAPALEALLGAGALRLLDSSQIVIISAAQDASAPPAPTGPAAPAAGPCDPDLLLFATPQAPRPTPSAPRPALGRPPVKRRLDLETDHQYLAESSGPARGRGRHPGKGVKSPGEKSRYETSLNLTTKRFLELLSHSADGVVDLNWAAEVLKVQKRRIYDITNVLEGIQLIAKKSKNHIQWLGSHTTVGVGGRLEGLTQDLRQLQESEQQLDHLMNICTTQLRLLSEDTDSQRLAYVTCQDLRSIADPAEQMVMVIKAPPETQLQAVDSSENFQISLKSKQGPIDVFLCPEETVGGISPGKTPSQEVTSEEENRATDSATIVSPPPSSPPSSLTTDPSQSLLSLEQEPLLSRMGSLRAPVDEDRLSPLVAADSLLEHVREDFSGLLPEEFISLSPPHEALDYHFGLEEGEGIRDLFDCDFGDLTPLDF
Hepatocyte nuclear factor 6 (Homo sapiens), sequence (Q9UBC0 whole entry, looked up, the tested form may be a part): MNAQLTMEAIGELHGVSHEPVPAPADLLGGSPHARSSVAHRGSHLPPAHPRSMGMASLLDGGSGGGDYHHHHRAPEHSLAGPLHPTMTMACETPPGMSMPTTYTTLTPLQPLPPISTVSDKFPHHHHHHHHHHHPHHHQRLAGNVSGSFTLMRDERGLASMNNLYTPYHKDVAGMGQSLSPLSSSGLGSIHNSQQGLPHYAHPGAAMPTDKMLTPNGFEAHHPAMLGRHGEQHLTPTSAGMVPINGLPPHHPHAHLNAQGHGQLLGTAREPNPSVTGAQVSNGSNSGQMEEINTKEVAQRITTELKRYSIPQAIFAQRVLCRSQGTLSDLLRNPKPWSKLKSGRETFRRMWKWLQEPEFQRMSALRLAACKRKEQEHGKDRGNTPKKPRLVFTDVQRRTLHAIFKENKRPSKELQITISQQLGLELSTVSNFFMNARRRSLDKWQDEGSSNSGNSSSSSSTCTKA
Hepatocyte nuclear factor 3-beta (Homo sapiens), sequence (Q9Y261 whole entry, looked up, the tested form may be a part): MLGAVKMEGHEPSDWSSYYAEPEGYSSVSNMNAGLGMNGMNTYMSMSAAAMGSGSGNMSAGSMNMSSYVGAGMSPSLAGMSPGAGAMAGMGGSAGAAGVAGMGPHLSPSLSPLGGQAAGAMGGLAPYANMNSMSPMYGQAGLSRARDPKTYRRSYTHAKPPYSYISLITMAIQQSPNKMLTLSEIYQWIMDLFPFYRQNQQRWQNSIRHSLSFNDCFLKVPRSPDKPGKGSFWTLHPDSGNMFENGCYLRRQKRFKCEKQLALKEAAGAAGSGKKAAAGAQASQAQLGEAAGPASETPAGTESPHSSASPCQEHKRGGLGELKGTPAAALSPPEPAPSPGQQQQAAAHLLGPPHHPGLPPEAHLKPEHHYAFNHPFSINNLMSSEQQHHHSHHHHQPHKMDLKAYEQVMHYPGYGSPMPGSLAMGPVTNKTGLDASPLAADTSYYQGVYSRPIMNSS
Hypoxia-inducible factor 1-alpha (Homo sapiens), sequence (Q16665 whole entry, looked up): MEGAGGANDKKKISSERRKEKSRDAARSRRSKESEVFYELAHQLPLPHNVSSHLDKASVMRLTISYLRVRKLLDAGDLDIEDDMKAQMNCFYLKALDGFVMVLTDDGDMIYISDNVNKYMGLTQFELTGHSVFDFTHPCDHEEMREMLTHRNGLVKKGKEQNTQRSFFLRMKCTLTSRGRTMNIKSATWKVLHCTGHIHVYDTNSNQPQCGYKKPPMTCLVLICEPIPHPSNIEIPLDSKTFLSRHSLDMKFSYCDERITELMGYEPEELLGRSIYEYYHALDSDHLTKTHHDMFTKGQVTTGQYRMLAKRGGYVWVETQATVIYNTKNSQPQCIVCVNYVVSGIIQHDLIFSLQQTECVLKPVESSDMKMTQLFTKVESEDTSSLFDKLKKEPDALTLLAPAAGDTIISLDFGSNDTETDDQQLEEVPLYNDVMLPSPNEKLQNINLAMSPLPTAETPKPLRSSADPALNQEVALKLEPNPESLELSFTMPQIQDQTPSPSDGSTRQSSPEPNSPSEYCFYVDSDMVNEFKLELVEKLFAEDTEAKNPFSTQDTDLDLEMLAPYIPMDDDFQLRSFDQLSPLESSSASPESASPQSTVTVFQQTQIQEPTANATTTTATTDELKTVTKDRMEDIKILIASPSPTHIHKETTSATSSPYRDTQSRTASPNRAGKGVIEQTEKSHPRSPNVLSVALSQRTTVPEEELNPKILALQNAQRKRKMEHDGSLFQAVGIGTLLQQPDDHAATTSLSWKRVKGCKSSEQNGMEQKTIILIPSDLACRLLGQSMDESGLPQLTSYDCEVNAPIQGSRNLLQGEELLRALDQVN
Bile acid receptor (Homo sapiens), sequence (Q96RI1 whole entry, looked up): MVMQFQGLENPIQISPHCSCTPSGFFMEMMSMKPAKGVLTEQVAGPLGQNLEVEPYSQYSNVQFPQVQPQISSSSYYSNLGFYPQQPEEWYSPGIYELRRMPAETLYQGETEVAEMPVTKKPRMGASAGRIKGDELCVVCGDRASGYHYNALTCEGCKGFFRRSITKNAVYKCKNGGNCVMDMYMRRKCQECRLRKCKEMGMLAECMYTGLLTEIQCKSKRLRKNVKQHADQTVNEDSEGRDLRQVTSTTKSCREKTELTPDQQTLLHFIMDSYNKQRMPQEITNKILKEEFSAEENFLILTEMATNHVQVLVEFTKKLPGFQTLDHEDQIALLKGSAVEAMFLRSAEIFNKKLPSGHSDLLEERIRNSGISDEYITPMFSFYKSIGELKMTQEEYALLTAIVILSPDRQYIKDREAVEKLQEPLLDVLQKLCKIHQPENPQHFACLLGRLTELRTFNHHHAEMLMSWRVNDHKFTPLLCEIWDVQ
Heat shock factor protein 1 (Homo sapiens), sequence (Q00613 whole entry, looked up): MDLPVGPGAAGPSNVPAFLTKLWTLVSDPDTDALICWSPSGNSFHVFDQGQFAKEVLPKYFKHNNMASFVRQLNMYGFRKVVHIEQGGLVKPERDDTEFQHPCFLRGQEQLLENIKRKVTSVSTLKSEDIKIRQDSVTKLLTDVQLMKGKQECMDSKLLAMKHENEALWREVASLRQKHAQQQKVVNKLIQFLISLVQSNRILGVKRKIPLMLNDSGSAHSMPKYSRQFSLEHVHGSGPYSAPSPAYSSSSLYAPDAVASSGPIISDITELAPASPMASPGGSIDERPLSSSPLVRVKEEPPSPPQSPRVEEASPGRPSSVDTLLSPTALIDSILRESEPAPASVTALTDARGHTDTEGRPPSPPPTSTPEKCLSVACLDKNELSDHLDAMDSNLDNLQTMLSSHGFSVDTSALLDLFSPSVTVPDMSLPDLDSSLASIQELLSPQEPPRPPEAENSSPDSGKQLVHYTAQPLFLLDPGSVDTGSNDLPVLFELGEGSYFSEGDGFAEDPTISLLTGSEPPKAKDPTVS

CCCCN(CCCC)SN(C)C(=O)Oc1cccc2c1OC(C)(C)C2
active: [5] 14.7 µM
not listed: [17] | [18] | [19]
inactive: all other assays above

CCCCOCCOP(=O)(OCCOCCCC)OCCOCCCC
inactive: [1] | [2] | [4] | [6] | [7] | [8] | [9] | [10] | [11] | [12] | [13] | [14] | [15] | [16]
active: [11] 24.7 µM

CCN(CC)C1CCCCC1
not listed: [3]
inactive: all other assays above

CC1(C)CN=C(NN=C(/C=C/c2ccc(C(F)(F)F)cc2)/C=C/c2ccc(C(F)(F)F)cc2)NC1
active: [2] 13.7 µM | [5] 0.303 µM | [7] 11.1 µM | [18] 6.99 µM | [11] 18.4 µM | [12] 17.4 µM | [19] 17.3 µM | [15] 18 µM | [16] 6.34 µM
inactive: [1] | [4] | [6] | [8] | [17] | [9] | [10] | [13] | [14]

CCOP(=O)(O)C(N)=O
not listed: [3] | [5] | [17] | [19]
inactive: all other assays above

CC(Cc1ccc(OCC(=O)O)cc1)NCC(O)c1csc(C(F)(F)F)n1 (centres undefined)
not listed: [15] | [18]
inactive: all other assays above
